PubChem BioAssay
A number with no mark means an inactive call.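 How the source made its calls: active means viability increase at or above a cutoff of the median across tested compounds plus 3 SD (cut at about 8.5% in these data, passing the limit was not always enough); inconclusive means some gains above the cutoff, reason not given; inactive means the rest.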

Assay: viability gain of MRP-1-high H69AR cells under doxorubicin, pilot screen, MRP-1 activator project, CellTiter-Glo, duplicate (AID 807);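 further: compound pretreatment 18-22 h then 72 h combined with doxorubicin; 0% = doxorubicin alone and 100% = vehicle without doxorubicin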
Details: H69AR viability with doxorubicin, CellTiter-Glo luminescence; at 10 µM; active compounds read high

Question: With COC(=O)c1ccc(Cl)c(NC(=O)NC2CCCCC2)c1 as the compound, how does the viability increase read?
Answer: The viability increase was -1.61%.

Question: Which viability increase does the source give for COc1ccccc1OCC(=O)Nc1ccc(S(=O)(=O)NC(C)=O)cc1 here?
Answer: Its viability increase is 1.56%.

Question: Which viability increase does the source give for O=C(CSc1nc(-c2ccco2)cc(C(F)(F)F)n1)NC1CCCC1 here?
Answer: The viability increase was -0.46%.

Question: Which viability increase does the source give for Cc1ccc(-n2c(C)cc(C(=O)OCC(=O)N(C)C3CCS(=O)(=O)C3)c2C)cc1 (stereo not given) here?
Answer: The viability increase was -1.95%.

Question: For CC1c2[nH]c3ccccc3c2CCN1S(C)(=O)=O (stereo not given), which viability increase is on record?
Answer: The viability increase was -0.49%.

Question: Which viability increase does the source give for CCOC(=O)C1CCCN(C(=O)CN(c2ccc(OC)cc2)S(=O)(=O)c2c(C)noc2C)C1 (stereo not given) here?
Answer: Its viability increase is -2.84%.

Question: For CC(C)NS(=O)(=O)c1ccc(CCC(=O)NCc2cccnc2)cc1, which viability increase is on record?
Answer: The viability increase was -0.9%.

Question: With O=S(=O)(NCCO)c1cccc2cccnc12 as the compound, how does the viability increase read?
Answer: Its viability increase is -1.21%.

Question: Which viability increase does the source give for O=c1[nH]c2ccc(Cl)cc2c(-c2ccccc2)c1N1CCOCC1 here?
Answer: Its viability increase is -3.04%.

Question: For CC1Cc2ccccc2N1C(=O)CSC1=NCCS1 (stereo not given), which viability increase is on record?
Answer: Its viability increase is -6.91%.

Question: With COc1cccc(-n2c(Cc3cc(=O)[nH]c(=O)[nH]3)nnc2SCC(=O)N2CCCCC2)c1 as the compound, how does the viability increase read?
Answer: The viability increase was -1.49%.

Question: For Cc1csc2nc(CNS(=O)(=O)c3ccc(-c4ccccc4)cc3)cn12, which viability increase is on record?
Answer: Its viability increase is -1.09%.

Question: Which viability increase does the source give for CC(=O)Nn1cc2c(=O)n(C)c(=O)n(C)c2c1 here?
Answer: The viability increase was 0.99%.

Question: For O=C(CCc1nc2ccccc2[nH]1)N1CCc2ccccc2C1, which viability increase is on record?
Answer: The viability increase was -1.86%.

Question: For Cc1cc2cc(CCNC(=O)c3c(-c4ccccc4Cl)noc3C)c(=O)[nH]c2cc1C, which viability increase is on record?
Answer: The viability increase was -3.71%.

Question: With Cc1ccc2c(c1)c1c(n2CC(O)CN2C(=O)CNC2=O)C(=O)CCC1 (stereo not given) as the compound, how does the viability increase read?
Answer: The viability increase was 4.52%.

Question: With CCOC(=O)C1=C2N(C)c3ccccc3N2CCC1=O as the compound, how does the viability increase read?
Answer: Its viability increase is -3.21%.

Question: For CN(CC(=O)N1CC=C(c2ccccc2)CC1)S(=O)(=O)c1ccc2c(c1)c(=O)n(C)c(=O)n2C, which viability increase is on record?
Answer: Its viability increase is -3.46%.

Question: Which viability increase does the source give for CC1Cc2ccccc2N1C1=NS(=O)(=O)c2ccccc21 (stereo not given) here?
Answer: The viability increase was -1.97%.

Question: With CCOC(=O)N1CCC(NC(=O)c2csc3c2CCCC3)CC1 as the compound, how does the viability increase read?
Answer: The viability increase was -2.82%.

Question: Which viability increase does the source give for COC(=O)NCC(c1cccnc1)N1CCN(c2ccccc2F)CC1 (stereo not given) here?
Answer: Its viability increase is -0.18%.

Question: For Cc1nc2ccccc2n1-c1ccccc1, which viability increase is on record?
Answer: Its viability increase is 0.08%.

Question: With Cc1cc(-c2ccccc2)n2ncc(C#N)c2n1 as the compound, how does the viability increase read?
Answer: The viability increase was -1.18%.

Question: For CSC1=NCCN1C(=O)COc1ccccc1, which viability increase is on record?
Answer: The viability increase was 1.95%.

Question: Which viability increase does the source give for COC(=O)c1ccccc1NC(=O)CSc1nccn1C here?
Answer: The viability increase was -0.69%.

Question: Which viability increase does the source give for N#Cc1nc(-c2ccccc2F)oc1NCc1ccccc1 here?
Answer: The viability increase was 1.59%.

Question: Which viability increase does the source give for OC(C#CCN1CCCC1)c1ccccc1 (stereo not given) here?
Answer: Its viability increase is -0.22%.

Question: With COC(=O)c1ccc(CSc2ncn[nH]2)o1 as the compound, how does the viability increase read?
Answer: The viability increase was 0.51%.

Question: Which viability increase does the source give for COc1cc(/C=N/n2cnnc2)ccc1OC(=O)c1ccncc1 here?
Answer: The viability increase was -2.23%.

Question: For Cc1cc(NC(=O)CSCCc2ccncc2)no1, which viability increase is on record?
Answer: The viability increase was -0.06%.

Question: For C=CCn1c(SCc2ccc(F)cc2)nc2c1c(=O)[nH]c(=O)n2C, which viability increase is on record?
Answer: The viability increase was -2.64%.

Question: For Cn1c(NC(=O)CC(C)(C)C)cc(=O)n(C)c1=O, which viability increase is on record?
Answer: The viability increase was -0.07%.

Question: Which viability increase does the source give for O=C(CSc1n[nH]c(-c2ccccc2)n1)c1ccccc1 here?
Answer: Its viability increase is -0.56%.

Question: With Cc1cc(C(=O)NCC2CCCO2)n(-c2ccccc2)n1 (stereo not given) as the compound, how does the viability increase read?
Answer: The viability increase was -1.22%.

Question: With COC(=O)CSc1nc2ccccc2nc1SCC(=O)OC as the compound, how does the viability increase read?
Answer: The viability increase was -2%.

Question: With COC(=O)C1=C(C)N(c2cc(Cl)cc(Cl)c2)C(=O)C1 as the compound, how does the viability increase read?
Answer: The viability increase was -6.24%.

Question: Which viability increase does the source give for CC(=O)c1c(C)[nH]c(C(=O)Nc2cc(C)ccc2C)c1C here?
Answer: Its viability increase is -1.16%.

Question: With COc1cc(CN2CCN(c3cccc(C)c3C)CC2)cc(Br)c1O as the compound, how does the viability increase read?
Answer: Its viability increase is -2.57%.

Question: With Cn1c(SCC(=O)Nc2ccccc2F)nnc1-c1cccnc1 as the compound, how does the viability increase read?
Answer: The viability increase was -0.11%.

Question: For Cc1ccc(OCCn2c(C)c(/C=N/n3cnnc3)c3ccccc32)cc1, which viability increase is on record?
Answer: The viability increase was -6.55%.
